# The full ranking holds about 16,000 sequences; the median of “Z-score” is about -0.37, and the highest 2% start at about 3.1. Only a selection was taken, and the highest values are over-represented in it overall.
# System: RBM10 RRM1-ZnF-RRM2 (GST-tagged construct)
# Experiment: RNAcompete 7-mer binding Z-score; higher = stronger binding preference
# Method: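 RNAcompete: 20 pmol GST-tagged RBM10 RNA-binding constructs were incubated with a designed RNA pool of about 241,000 sequences up to 41 nt (1.5 nmol) on glutathione beads for 30 min at 4 °C and washed. Bound RNAs were identified by microarray hybridisation. Each RNA 7-mer is scored by a one-sided Z-score of its enrichment, computed over probes that contain the 7-mer within longer pool sequences.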
row,Sequence,RNAcompete 7-mer binding Z-score
1,AUGUGGG,3.6
2,CUCACAG,-0.351
3,GGGGAGG,3.33
4,UCGUAAG,-0.326
5,UGCAUAU,-0.49
6,CUCCGUC,-0.894
7,UCACAAU,-0.511
8,GGGUAAA,3.9
9,GGGUAGA,3.84
10,GGAGAGA,1.26
11,ACAGUAA,0.0677
12,CUGAUAA,-0.566
13,GGUAAAG,3.35
14,UGGCUAU,-0.00148
15,GAUAUGA,0.643
16,GGAUAGA,2.48
17,GGAGGGG,4.18
18,AGGCAGG,1.77
19,AGUCGAC,0.00944
20,AUCUCUG,-0.846
21,UGGAGAG,2.12
22,CGGGUGU,1.83
23,AAUGCGA,0.286
24,CGUUCUC,-0.763

row,Sequence,RNAcompete 7-mer binding Z-score
1,AGUAGGA,3.08
2,UCAUAUC,-0.613
3,ACCUCUG,-0.814
4,GAGAUGU,0.392
5,GUCAAUU,-0.602
6,AACAGGG,3.73
7,CAUGGGA,2.16
8,GUAUUGA,-0.107
9,AACGGGU,3.25
10,GACGGGU,2.37
11,AGGGUAG,3.71
12,GGGAGUG,3.84
13,ACCAGUC,-0.602
14,GGGCGGA,3.09
15,UAGAAGG,3.2
16,GCAAGGA,2.65
17,CAUGGAA,1.36
18,UUAGCGC,-0.617
19,GGGGAUC,2.27
20,CACGUUA,-0.406
21,AGAAGGU,3.67
22,CCCCAAU,-0.755
23,UGGUGAU,0.727
24,UGGGGUA,3.36

row,Sequence,RNAcompete 7-mer binding Z-score
1,AAAAGGA,3.25
2,ACUGGGG,1.58
3,AUAAUGG,1.84
4,GGGAAUU,1.91
5,ACUUUGG,-0.351
6,ACGGGGU,3.8
7,GAUGGUG,2.77
8,GGGGGCG,2.58
9,UUGGGAG,2.51
10,UAAGCAU,-0.555
11,UAAUAGG,0.742
12,UAGGGUU,3.14
13,CGGUUGG,1.91
14,AUGGUGC,0.789
15,CGCAAAG,-0.22
16,GAGGAAU,1.71
17,AACAGUG,0.654
18,GAAUAGG,3.18
19,AGCGCGC,-0.282
20,UGUAGGG,3.34
21,CGGUGAG,1.64
22,CAGUGGG,2.93
23,CAUGUGU,-0.151
24,GCAUUUA,-0.661

row,Sequence,RNAcompete 7-mer binding Z-score
1,UUGAGCA,-0.165
2,AUGCUCA,-0.766
3,GGAAUGU,1.58
4,UGUGUGG,1.79
5,UGGUGGC,1.72
6,CGGGUGA,2.55
7,AUCACCU,-0.876
8,GGUGGGG,4.34
9,GGGUACU,2.05
10,CGCGUGG,1.41
11,GGGUGAU,3.16
12,GCGGGAA,2.5
13,UGGUGGU,2.37
14,AUUACAC,-0.537
15,GCGUGUC,-0.235
16,UUAGGGU,3.02
17,CUGGGCG,1.05
18,UAGGGUA,4.16
19,ACCAGGU,0.399
20,AUGACCC,-0.57
21,GGUAGGC,2.65
22,UGCUUGC,-0.73
23,AUACACA,-0.187
24,AGAAGAG,1.61

row,Sequence,RNAcompete 7-mer binding Z-score
1,GGCAUGC,0.228
2,UGAAGGG,3.56
3,CUUCCUU,-0.759
4,CCGGUGC,-0.136
5,UGGCGGU,1.54
6,GGUUAGC,1.03
7,CGAGGUU,0.727
8,GAAUCUG,-0.632
9,AACAUGC,-0.435
10,CGAGGGG,3.29
11,AUGGGCU,1.51
12,AGGGUUG,3.34
13,GUGGAGC,2.47
14,CCAGGGU,1.18
15,CUGGGGG,1.81
16,UGAGCGG,2.06
17,GUAGGGU,4.48
18,ACAAGGA,1.94
19,GUAAAAG,0.767
20,UGAUGGU,1.26
21,GAGGGAA,3.6
22,AUGUAGA,0.243
23,AGACAGG,1.72
24,GGUGGAG,3.9

row,Sequence,RNAcompete 7-mer binding Z-score
1,GGAGAGG,3.28
2,AAGAUGU,0.13
3,CACGUGC,-0.428
4,GGGGGCA,2.33
5,CAUUCUA,-0.821
6,UAGGUAA,1.96
7,GAUGAGG,3.6
8,UGGGAUA,2.85
9,CGGCUGA,-0.0306
10,UGGGGAA,3.58
11,AAUGGGU,4.1
12,UGGCGGG,3.19
13,GUCUCCU,-0.694
14,GGAUAGG,4.1
15,UGGAGGA,2.95
16,UGGAAGU,1.6
17,UCUUAUU,-0.803
18,CGAAGCC,-0.449
19,AGGGUGU,3.03
20,CUGGGUA,1.78
21,UCGGUGA,0.479
22,AGAGCGG,1.46
23,UCGAAAG,-0.00148
24,UUUGACG,-0.551

row,Sequence,RNAcompete 7-mer binding Z-score
1,CGCAUUC,-0.723
2,UAGGAGA,1.78
3,ACUCACG,-0.708
4,GGUGAAA,1.83
5,CGGUGAA,0.723
6,AGUAUUG,0.024
7,GAAGGUC,1.25
8,UGAGGGU,3.92
9,AAGGGGU,4.33
10,AGGGGUC,1.76
11,AGAAGCU,-0.508
12,AAAGCUC,-0.53
13,AGACCGG,-0.366
14,GGAUAGC,2.07
15,AAGUUAC,-0.289
16,CACUUCC,-0.868
17,CACGGGG,2.77
18,GUGUGGA,2.7
19,CGGGUAU,1.39
20,GGUAUGG,4.03
21,UGGGGUG,4.14
22,AGUCGCG,-0.0634
23,UGGUGGA,2.74
24,UAACGCU,-0.646

row,Sequence,RNAcompete 7-mer binding Z-score
1,UAGGGAC,2.24
2,CAUGGGU,2.58
3,CUGGGGU,1.79
4,AGCAGAA,0.701
5,AUGGGAU,3.25
6,AAUGGGG,4.38
7,CGACGUG,0.25
8,CCGGACC,-0.712
9,AGAGACC,-0.774
10,AAGGGGA,4.44
11,ACGUUUC,-0.912
12,AUCUCGC,-0.894
13,GGGUGAC,2.92
14,CGAACUC,-0.719
15,AUAGGGA,2.9
16,GUCGCUG,0.0495
17,ACACAUG,-0.0962
18,AUGGGCG,3
19,GGCCAUG,0.181
20,UGAAGGC,1.21
21,GAAGGGU,4.15
22,UGGUUAG,1.94
23,UAGGCUA,0.392
24,GGGGGGG,2.58

row,Sequence,RNAcompete 7-mer binding Z-score
1,CACGAAA,-0.366
2,UAUCUAC,-0.548
3,AGGGAUC,1.32
4,GCAAGUG,0.709
5,GGGCCCA,-0.151
6,CUGUCCU,-0.817
7,GAGCGGC,1.42
8,ACUAGAA,-0.187
9,AAACUUU,-0.752
10,CGGGUGG,3.24
11,UGGGGGG,3.39
12,UAGCGGA,1.01
13,UACCCCU,-0.65
14,ACAUGGA,1.76
15,CAGGGGA,2.8
16,ACAGGAG,2.7
17,GAAAUCG,0.195
18,UAGGGAA,3.46
19,UCAGGGG,1.46
20,GUAGAGG,4.02
21,UGGGUAA,2.38
22,GUCUAUA,-0.479
23,UAAAGGA,1.64
24,GGUGGGU,3.47

row,Sequence,RNAcompete 7-mer binding Z-score
1,UACCUGC,-0.887
2,UGGGGUU,2.78
3,UCAAGCU,-0.621
4,GGUGAGG,4.3
5,UCGUGCG,-0.027
6,GUUCUCU,-0.788
7,CGUGAGG,1.73
8,AAUGGGC,2.92
9,AGUGGAC,1.44
10,CACAGGG,2.49
11,CGGGUGC,1.94
12,UGAGGUA,1.87
13,GUUCUAC,-0.759
14,UGGUGGG,4.04
15,UGGAUAG,2.3
16,GUCUCUC,-0.719
17,UAGGGAG,3.15
18,UCUGUUA,-0.795

# Reference: the supplement of paper PMC5499739
